# High-throughput results: PubChem, several laboratories
# Sampled rows, rich in hits. Any-hit rate of the full collection: about 1.5%.
# MRP-1 activ: H69AR viability gain despite doxorubicin, primary screen, MRP-1 activator project, H69AR cells, CellTiter-Glo; viability rescue; 140,000 tested, 0.61% active; viability increase, % at 10 µM;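 active = viability gain under doxorubicin at or above a set limit, the compound median plus 3 SD, cut at about 4.7% in these data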;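 note: MRP-1 overexpressing cells given doxorubicin 25 µM after compound pretreatment; 18-22 h compound pretreatment then 72 h with doxorubicin before readout; 0% = doxorubicin-only wells and 100% = vehicle-treated cells without doxorubicin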
# DAT uptake mod: changed hDAT dopamine uptake under cocaine IC80, either direction, primary screen, cocaine antagonist project, cell-based, LLC-PK1 hDAT, [14C]-dopamine uptake, MLSMR | LLC-PK1 hDAT cells, [14C]-dopamine uptake with cocaine IC80; actives deviate in either direction | B-score at 10 µM | Sodium-dependent dopamine transporter (Homo sapiens), Q01959 | AID 449768, 2010 | 110,000 tested, 1.3% active;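 active = Z score or B-score, a plate-position-corrected score, falls beyond the plate's 99.7% confidence bounds, in either direction; inactive = both scores lie inside the 99.7% bounds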;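 note: scored against the spread of the other compound wells on the same plate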
# Target sequence (Q01959 whole entry, looked up): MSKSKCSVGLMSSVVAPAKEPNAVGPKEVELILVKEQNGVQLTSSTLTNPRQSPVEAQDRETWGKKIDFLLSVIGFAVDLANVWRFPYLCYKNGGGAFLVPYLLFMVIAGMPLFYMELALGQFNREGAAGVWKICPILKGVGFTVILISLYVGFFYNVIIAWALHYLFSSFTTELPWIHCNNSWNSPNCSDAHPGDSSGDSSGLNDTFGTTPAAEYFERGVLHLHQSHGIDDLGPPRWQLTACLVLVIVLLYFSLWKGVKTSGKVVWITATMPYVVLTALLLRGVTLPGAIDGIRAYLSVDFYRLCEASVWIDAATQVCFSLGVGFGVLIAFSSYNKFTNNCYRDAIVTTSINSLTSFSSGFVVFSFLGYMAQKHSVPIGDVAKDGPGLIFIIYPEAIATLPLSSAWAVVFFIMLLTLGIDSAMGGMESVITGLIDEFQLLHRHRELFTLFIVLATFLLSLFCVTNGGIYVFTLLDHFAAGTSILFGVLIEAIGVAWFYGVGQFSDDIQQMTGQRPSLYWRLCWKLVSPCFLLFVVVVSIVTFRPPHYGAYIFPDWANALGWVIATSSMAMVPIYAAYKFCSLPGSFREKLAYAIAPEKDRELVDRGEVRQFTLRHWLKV
# MRP resist rev: reversal of MRP1-mediated doxorubicin resistance, primary screen, H69AR cells, doxorubicin co-treatment. H69AR cells + 2 uM doxorubicin, CellTiter-Glo, 72 h. differential viability (reversal), % at 10 µM. 85,000 tested, 0.04% active;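 active = viability drop by adding the cancer drug above about 55%, with treated viability meeting a 40% cutoff, limit read from the data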;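 note: viability without doxorubicin minus viability with 2 µM doxorubicin for each compound; larger differential means the compound sensitizes cells more to doxorubicin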
# * hit, by the source's call; / = no result shown.
SMILES,MRP-1 activ,DAT uptake mod,MRP resist rev
C=CCn1c(=O)c2ccccc2n2c(SCC(N)=O)nnc12,-1,-0.23,12
COc1cc(C(=O)N(Cc2cc3cc(C)ccc3[nH]c2=O)CC2CCCO2)cc(OC)c1OC (centres undefined),0,0.23,-2
O=C(Nc1ccc2c(c1)OCO2)C(c1ccc(Cl)cc1)N1CCN(C(=O)c2ccco2)CC1 (centres undefined),-2,2.4*,13
CCOC(=O)c1[nH]c2ccccc2c1NC(=O)c1ccc(S(=O)(=O)N2CCCCC2)cc1,-3,/,/
CN=C(Nc1ccccc1)SC1CC(=O)N(c2ccc(C(=O)OC)cc2)C1=O (centres undefined),0,-0.32,/
O=C(Nc1ccc(O)c2c(=O)cc(-c3cccc(Cl)c3)oc12)c1ccc(F)cc1,/,-1.2,/
CC1(C)Cc2c(C#N)c(OCC(=O)c3ccc(Cl)cc3)nc(-c3ccco3)c2CO1,0,-2.4*,-6
COc1ccc(Cn2c(-c3ccc(C)cc3)nc3c(c(=O)c4ccccc4n3C)c2=O)cc1,-3,/,/
CC(=O)c1ccc(OCC(O)COc2ccc(C(C)=O)cc2)cc1,0,0.25,/
COc1ccc(OC)c(NS(=O)(=O)c2ccc(NC(C)=O)cc2)c1,-2,-0.099,-33
Cc1ccnc(NC(=O)COc2ccc3oc4c(c3c2)CCCC4)c1,5.2*,-0.39,/
CCOC(=O)N1CCC(NC(=O)c2ccc3snnc3c2)CC1,-2,2.8*,3
CC(=O)c1ccc(NC2OC(CO)C(O)C(O)C2O)cc1 (centres undefined),0,-0.37,-7
C[n+]1cnc(-c2ccccc2)cc1-c1ccccc1,-2,/,/
COc1ccc(-c2nc(Cn3c(SCc4ccccc4F)nc4ccncc43)c(C)o2)cc1,-2,0.27,6
COc1ccc(C2CC(=O)c3sc(NC(C)=O)nc3C2)cc1 (centres undefined),-2,/,/
O=C(NCc1cccc(Br)c1)C1CC2Cn3c(nc4ccccc43)C2N1c1ccccc1 (centres undefined),/,-0.97,/
COc1ccc(OCC(O)COc2ccc(C(=O)O)cc2)cc1 (centres undefined),1,2.7*,1
CCc1ccccc1NC(=O)CSc1nc(-c2ccccc2)nn1C(=O)c1cccc([N+](=O)[O-])c1,-1,5.4*,/
O=C(CNC(=O)c1ccccc1)OCc1nc2ccccc2s1,-1,/,/
COC(=O)NC(NC(=S)Nc1ccc([N+](=O)[O-])cc1)C(Cl)(Cl)Cl (centres undefined),-5,-2.8*,7
COc1cccc(-n2c(SCC(=O)N3c4ccccc4CC3C)nnc2-c2ccco2)c1 (centres undefined),-1,2.9*,/
COc1ccc(N2C(=O)CSC2c2ccc3c(c2)OCO3)cc1 (centres undefined),-2,0.11,5
COCCn1cnc2c1c(=O)n(CC(=O)Nc1cc(C)on1)c(=O)n2Cc1ccccc1,-1,-0.36,4
CCOC(=O)c1cc(-c2ccccc2)sc1NC(=O)C(C)Sc1nnc(N)s1 (centres undefined),11*,/,/
SMILES,MRP-1 activ,DAT uptake mod,MRP resist rev
CCCc1nnc(N2C(=O)c3cccc4cccc(c34)C2=O)s1,-4,-1.5,-21
COC(=O)c1sc2nc3c(cc2c1N)C(=O)CC(C)(C)C3,2,1.7,-6
CCOc1ccccc1NC(=O)c1cnc2n(c1=O)CCS2,-3,0.48,-4
CCCNC(=O)c1c(CSc2ccc(Cl)cc2)noc1C(=O)NCc1ccccc1,/,0.19,/
CN=C(Nc1ccccc1OC)SC1CC(=O)N(c2ccc(C(=O)OC)cc2)C1=O (centres undefined),-2,2.4*,/
Cc1sc2ncnc(OCC(=O)NCC3CCCO3)c2c1C (centres undefined),-1,-3.3*,-12
COc1cccc(C=Nc2cc(C)cc(C)c2)c1O,-2,/,/
CCOC(=O)n1c(=O)n(Cc2ccc(Cl)c(Cl)c2)c2ccccc21,-1,-0.11,/
CCc1ccc(C(=O)CSc2ncn[nH]2)cc1,2,-0.094,-12
NC(N)=NNC(=O)c1ccccc1Cl,0,/,/
CCCCC1CC(CSc2ncn[nH]2)OC1=O (centres undefined),1,0.044,3
COCCCn1c(SCc2ccccc2)nc2cc(OC)c(OC)cc2c1=N,-5,8.2*,/
O=C(NCc1ccccc1)c1cccc(COc2ccc(Cl)cc2)c1,-1,0.61,/
O=C1CSC(c2c(F)cccc2Cl)N1c1cccc(F)c1 (centres undefined),-4,0.62,-4
O=C(COC(=O)c1cc(-c2ccncc2)nc2ccccc12)Nc1ccc2c(c1)OCO2,-1,/,/
O=C(O)c1ccc(-n2nnnc2SCc2ccccc2)cc1,-4,0.21,83*
Cc1ccsc1CNn1cnnc1SCc1ccc(Cl)cc1,6.3*,0.027,19
C#CCNC(=O)C1=C[C@@H](c2ccc(C#C)cc2)C[C@@H](OCc2ccc(CO)cc2)O1,/,-0.28,/
COc1ccc(OCc2ccc(C(=O)N3CCOCC3)cc2)cc1,-2,0.4,4
Cc1ccccc1CCN(C(=O)Cn1nnc2ccccc21)C(C(=O)NCC1CCCO1)c1nc2ccccc2n1C (centres undefined),-3,/,/
CS(=O)(=O)N1c2ccccc2[C@]2(Br)C[C@H]3C(=O)N[C@@H](Cc4ccccc4)C(=O)N3[C@H]12,/,0.71,/
Brc1ccc(-c2noc3c2-c2nc(C4CCCCC4)sc2CC3)cc1,/,-0.99,/
O=C(c1ccco1)N1CCN=C1SCc1ccc(F)cc1,6.0*,-0.14,23
FC(F)(F)c1nnc2c(Sc3ccccc3)nc3ccc(Cl)cc3n12,-5,-0.006,/
Cc1ccccc1NC(=O)CSc1nnc(-c2ccoc2C)n1CCc1ccccc1,0,-0.31,8
SMILES,MRP-1 activ,DAT uptake mod,MRP resist rev
O=C1CCCC(=O)C1=C1SCCCS1,2,/,/
Cc1ccc(C)c2[nH]c(=O)c(CN(Cc3ccco3)S(=O)(=O)c3ccc4c(c3)OCCO4)cc12,5.4*,1.4,-9
O=C(Nc1ccc(S(=O)(=O)N2CCCc3ccccc32)cc1)C1CCCO1 (centres undefined),-4,2,-13
CCOc1ccc(CN(C(=O)c2ccco2)C2CCS(=O)(=O)C2)cc1 (centres undefined),-3,0.0071,4
COc1ccc(-c2c3c(=O)n(C)c(=O)n(C)c3cn2Cc2cccnc2)cc1,0,-8.7*,5
O=C(Nc1ccc(Oc2ccccc2)cc1)c1cnc2n(c1=O)CCS2,6.0*,-0.15,5
Cc1cc(Nc2cc(Cl)nc(Sc3ccc(NC(=O)C4CC4)cc3)n2)n[nH]1,/,-2.6*,/
CC(C)Cn1c(-c2csc3c2CCCC3)n[nH]c1=S,0,/,/
C[C@@H](C(=O)N1CCN(C(=O)OC(C)(C)C)CC1)n1cc(CCC(=O)O)nn1,/,-0.77,/
COc1ccc(-c2nnc(SC(C)C(=O)NNC(=O)c3ccc(C)cc3)o2)cc1 (centres undefined),4,/,/
N#CCCn1c(SCC(=O)Nc2ccc(N3CCOCC3)cc2)nc2ccccc21,0,/,/
CC(C)CNC(=O)c1cccc(NC(=O)Cc2ccc(Br)cc2)c1,6.2*,/,/
CCOC(=O)CN1C(=O)N[C@@H](c2cccc(C(F)(F)F)c2)[C@@H](C(=O)OC)[C@H]1C,/,-0.086,/
COC(=O)c1c(NC(=O)CN2C(=O)NC3(CCc4ccccc4C3)C2=O)sc2c1CCCCC2 (centres undefined),-1,/,/
COc1cc(Cl)c(C)cc1NC(=O)CSc1cc(Cl)ccc1Cl,-3,/,/
c1ccc2c(c1)Nc1nccnc1S2,5.1*,/,/
